“And” between values parts separate entries of the source, which are not always exact repeats. Identical values can stand only once. Results filed as inconclusive are left out. Entries that show only a call come without a potency. A structure can be active in one record and inactive in another. The source made the active and inactive calls. Calls come from the whole dose curve; as a rule, active = well fitted activation curve with a large enough effect in the repeat runs; inconclusive = weak or mixed curves; inactive = flat fitted curve, though single readings scatter.
Potency is the fitted concentration of half-maximal effect.

This assay in a line: A CellTox Green Cytotoxicity Assay to monitor cytotoxicity in HepG2 cells - 16 hour (AID 1224876). Note: nearly all actives have a fitted effect of over 45% in size. The settings on record: CellTox Green fluorescence; series mostly up to 76.8 µM. From the text:
National Center for Advancing Translational Sciences [NCATS]
NIH Chemical Genomics Center [NCGC]
U.S. Environmental Protection Agency [EPA]
National Institutes of Environmental Health Sciences [NIEHS]
National Toxicology Program [NTP]
Cell-based models are critical for drug discovery. Determining the natural cytotoxic effects resulting from test compounds is an essential research activity. A CellTox Green Cytotoxicity Assay to monitor cytotoxicity in real time of continues cell culture during 40 hours of the compound treatment was used to screen Tox21 10K library compounds in HepG2 cells. CellTox Green Cytotoxicity Assay is a nonlytic, homogeneous, biofluorescent method to measure cytotoxicity in cell culture after experimental manipulation. The assay system uses a proprietary asymmetric cyanine dye that is excluded from viable cells but preferentially stains the dead cell's DNA. […] Viable cells produce no appreciable increases in fluorescence. Therefore, the fluorescence signal produced by the binding interaction with dead cell DNA is proportional to cytotoxicity.
The mixture of HepG2 cell suspension and reagents were dispensed at 600cells/6 ul/well in 1536-well tissue culture treated black solid bottom plates using a Multidrop dispenser. After the assay plates were incubated at a 37 C/5% CO2 incubator for 5 hours, 23 nL of compounds dissolved in DMSO, positive and negative controls was transferred to the assay plate by a pintool work station. The plates were incubated at 37 C for 40 hours. The fluorescence intensity were measured at 0h, 8h, 16h, 24h, 32h and 40h time points using ViewLux plate reader during compound treatment.
In the case of `C=C(C)C(=O)OCC(CC)(COC(=O)C(=C)C)COC(=O)C(=C)C`, the Potency result was “inactive and 42.9 µM (active)”.
With `CN(CCOc1ccc(CC2SC(=O)NC2=O)cc1)c1ccccn1` (stereo not given) the entry was “inactive”.
With `O=C(O)c1cc(-c2ccccc2)nc2ccccc12` the entry was “inactive”; with `CC1(C)O[C@@H]2C[C@H]3[C@@H]4C[C@H](F)C5=CC(=O)CC[C@]5(C)[C@H]4[C@@H](O)C[C@]3(C)[C@]2(C(=O)CO)O1`, 49 µM (active) and inactive.
With `NC(=O)NNc1ccccc1` the entry was “inactive”; with `O=S(=O)(Oc1ccc(Cl)cc1Cl)c1ccccc1`, “inactive”.
Regarding `CC(=O)CCc1ccccc1`, the Potency result is “inactive”.
Take `COC(=O)c1ccccc1O`: the Potency result was “inactive”.
With `O=C1CCCCC1` the entry was “inactive”; with `CCCCCCCCCCCCN`, “inactive and 19.5 µM (active)”.
For the compound `NCCc1ccc(O)c(O)c1`, the Potency result was “inactive”.
Take `c1ccc2ccccc2c1`: the Potency result was “inactive”.
In the case of `CC#C[C@]1(O)CC[C@H]2[C@@H]3CCC4=CC(=O)CCC4=C3[C@@H](c3ccc(N(C)C)cc3)C[C@@]21C`, the Potency entry is “inactive”.
Consider `CCOC(=O)C1OC1c1ccccc1` (stereo not given), for which the Potency entry was “inactive”.
With `OCCOCCOCCOCCO`, the Potency entry was “inactive”.
On to `C/C=C(C)/C=C/C=C(C)C`, for which the Potency entry is “inactive”.
On to `COC(=O)c1ccc(C(=O)OC)cc1`, for which the Potency result is “inactive”.
As to `CC1COc2ccccc2N1C(=O)C(Cl)Cl` (stereo not given), the Potency entry was “inactive”.
In the case of `CCCCC(CC)COC(C)=O` (stereo not given), the Potency result is “inactive”.
With `Oc1ccc2ccccc2c1` the entry was “inactive”; with `O=S(=O)(O)CCS`, “inactive”.
With `CC(C)(N=C=O)c1cccc(C(C)(C)N=C=O)c1` the entry was “inactive”; with `Clc1ccc(Cl)c(Cl)c1Cl`, “inactive”.
Consider `CCCCCCCCCC(=O)O`, for which the Potency entry was “inactive”.
As for `CCc1ccccc1O`, the Potency entry was “inactive”.
Consider `CC(C)NCC(O)COc1cccc2ccccc12` (stereo not given), for which the Potency entry is “inactive”.
With `Oc1ccc(OCc2ccccc2)cc1` the entry was “inactive”; with `CC1=C(/C=C/C(C)=C/C=C/C(C)=C/CO)C(C)(C)CCC1`, “inactive”.
As to `c1ccc2[nH]cnc2c1`, the Potency result is “inactive”.
For `O=C1N=C(O)CN1/N=C/c1ccc(-c2ccc([N+](=O)[O-])cc2)o1`, the Potency entry is “inactive”.
With `Nc1c(S(=O)(=O)O)cc(Br)c2c1C(=O)c1ccccc1C2=O`, the Potency result was “inactive”.
With `CC1=C(CC(=O)O)c2cc(F)ccc2/C1=C\c1ccc(S(C)=O)cc1` (stereo not given) the entry was “inactive”; with `CCCCNC(N)=O`, “inactive”; with `CCCCCCCCCCCCOCC1CO1` (stereo not given), “inactive”.
Consider `Cc1ccc(C(=O)O)o1`, for which the Potency result was “inactive”.
As for `CCCCC(CC)COC(=O)/C=C\C(=O)OCC(CC)CCCC` (stereo not given), the Potency result was “inactive”.
As for `CC(C)(C)C1CCC(O)CC1` (stereo not given), the Potency entry was “inactive”.
For the compound `CCCCCC/C=C/CCCCCCCC(=O)O`, the Potency entry is “inactive”.
With `CCOC(=O)/C=C\C(=O)OCC`, the Potency entry is “inactive”.
As for `CCCCCCOC(C)=O`, the Potency result is “inactive”.

The values are drawn from PubChem BioAssay (Tox21).
